From PubChem BioAssay
TMEM16A inh – mouse TMEM16A channel inhibition, primary screen | normalized B-score (activity score, 25-100; higher = stronger inhibition) at 10 µM | 1.2% of 310,000 active | HEK293 TMEM16A/YFP iodide influx fluorescence, ionomycin;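 active = ratio plate-corrected score three or more library SD toward inhibition, starting fluorescence score within five deviations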;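 note: score derived from kinetic fluorescence span divided by baseline fluorescence per well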
Target sequence (Q8BHY3 whole entry, looked up): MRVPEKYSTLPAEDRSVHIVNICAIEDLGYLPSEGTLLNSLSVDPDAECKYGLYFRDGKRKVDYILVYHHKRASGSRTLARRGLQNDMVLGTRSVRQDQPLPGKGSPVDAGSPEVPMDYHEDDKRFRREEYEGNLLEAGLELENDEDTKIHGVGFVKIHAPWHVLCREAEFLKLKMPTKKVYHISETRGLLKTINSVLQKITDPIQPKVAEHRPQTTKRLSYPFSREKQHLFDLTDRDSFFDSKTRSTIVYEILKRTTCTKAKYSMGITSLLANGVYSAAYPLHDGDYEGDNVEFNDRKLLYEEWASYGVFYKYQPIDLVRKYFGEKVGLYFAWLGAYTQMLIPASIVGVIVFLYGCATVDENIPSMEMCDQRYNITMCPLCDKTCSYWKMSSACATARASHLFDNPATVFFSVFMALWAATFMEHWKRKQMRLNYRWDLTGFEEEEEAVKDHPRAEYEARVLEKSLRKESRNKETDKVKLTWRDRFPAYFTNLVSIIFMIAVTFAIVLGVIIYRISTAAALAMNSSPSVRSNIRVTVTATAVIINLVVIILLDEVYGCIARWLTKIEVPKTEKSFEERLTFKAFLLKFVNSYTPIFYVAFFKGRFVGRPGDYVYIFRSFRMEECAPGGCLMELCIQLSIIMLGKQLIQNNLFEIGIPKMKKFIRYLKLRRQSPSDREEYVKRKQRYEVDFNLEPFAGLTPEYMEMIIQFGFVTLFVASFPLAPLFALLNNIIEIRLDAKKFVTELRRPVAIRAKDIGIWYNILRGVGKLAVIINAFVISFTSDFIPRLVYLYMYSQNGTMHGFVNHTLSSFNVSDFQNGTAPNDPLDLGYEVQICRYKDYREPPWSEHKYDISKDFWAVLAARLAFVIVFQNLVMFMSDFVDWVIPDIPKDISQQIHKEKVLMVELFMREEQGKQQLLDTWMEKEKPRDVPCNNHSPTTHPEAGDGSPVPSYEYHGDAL
ANO1 activ – mouse TMEM16A channel activation, primary screen. Q8BHY3. HEK293 TMEM16A/YFP-H148Q/I152L, iodide quench fluorescence; active compounds read low. B-score at 10 µM. 0.3% of 340,000 active. AID 623877;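 active = fluorescence-ratio B-score plate-corrected deviation score at least 3 library SD below zero, with starting fluorescence score within 5 deviations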;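 note: channel opened by trigger with iodide after compound preincubation; score built on the fluorescence ratio of max minus min over baseline; more negative score means more quench and so TMEM16A activation or potentiation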
hiPSC survival – enhancers of human iPSC single-cell survival; AID 602274; 0.044% of 360,000 active; hiPSC single-cell survival, ATPlite luminescence; 100% = ROCK inhibitor wells, 0% = DMSO; survival enhancement, % at 20 µM; in the data active = survival enhancement above about 18%;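 note: cells exposed to compounds for 16 hours before the ATP read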
DAGLB inh – diacylglycerol lipase beta (human) inhibition | HEK293T DAGLB membrane lysate, EnzChek fluorogenic substrate | inhibition, % at 5.17 µM | 0.059% of 340,000 active | Q8NCG7 | AID 504411; in the data active = inhibition above about 34%
ABCB6 inh 2 – human ABCB6 transporter inhibition; Q9NP58; K562-ABCB6 porphyrin accumulation, flow cytometry, 1 h; active compounds read low; fluorescence ratio to DMSO, % at 10 µM; 0.19% of 360,000 active;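 active = fluorescence ratio to DMSO below 75%, the collection mean minus 3 SD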;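 note: signal is porphyrin accumulated inside mitochondria; lower ratio means ABCB6 inhibition with less porphyrin fluorescence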
A number is an active result; n = inactive; x = not tested or not shown. This is a sample that favours compounds with a hit; in the whole collection about 1.5% have one here.

SMILES | TMEM16A inh | ANO1 activ | hiPSC survival | DAGLB inh | ABCB6 inh 2
O=C(CCNC(=O)C1CCN(S(=O)(=O)c2ccccc2)CC1)NCc1ccncc1 | n | -28 | n | n | n
O=C(NC(=O)c1cccc(F)c1)Nc1nc(-c2ccc(F)cc2)cc(C(F)(F)F)n1 | n | n | n | n | n
CC(Sc1nnc(Cc2ccccc2)o1)C(=O)NC1(C#N)CCCCC1 (stereo unspecified) | x | n | n | n | n
OCC1OC(n2cnc3c(/C=C(\O)c4ccccc4)ncnc32)C(O)C1O (stereo unspecified) | x | n | n | n | n
c1ccc(CC2CCN(c3ncnc4sccc34)CC2)cc1 | x | -40 | n | n | n
c1cn2cc(CN3CCOCC3)nc2s1 | 25 | n | n | n | n
COC(=O)[C@@H]1[C@@H](C#N)C2(c3ccccc3-c3ccccc32)N(c2ccc(Cl)cc2)N1C#N | 25 | n | n | n | n
COc1ccc(NC(=O)CSc2nnc(Cc3ccc(C)cc3)c(=O)n2N)cc1OC | n | n | n | n | n
C[C@@H](C(=O)N=c1sc2ccccc2n1C)N1C(=O)C2CC=CCC2C1=O (stereo partly specified) | x | n | n | n | n
CC(OC(=O)/C(C#N)=C/c1ccc(N(C)C)cc1)C(=O)N(C)Cc1ccccc1 (stereo unspecified) | n | -10 | n | n | n
CC(NC(=O)CSc1nc2c(c(C(F)(F)F)n1)CCc1ccccc1-2)c1ccccc1 (stereo unspecified) | 100 | n | n | n | n
Cc1ccccc1C(=O)NCC(=O)N1CCN(C/C=C/c2ccccc2)CC1 | x | n | n | n | n
COc1cc2c(c(OC)c1OC)C(=O)C(=Cc1ccccc1)O2 | x | n | n | n | n
Cc1ccc(SCC2=NN(c3nc(C)cc(C)n3)C(=O)C2)cc1 | n | n | n | n | n
CCCn1nc([N+](=O)[O-])c(C(C#N)c2nc3ccccc3o2)c(Cl)c1=O (stereo unspecified) | 100 | n | n | 70 | n
C=CCN(C(=O)c1csnn1)C(C(=O)NCc1ccc(F)cc1)c1ccccc1F (stereo unspecified) | n | n | n | n | n
CCCCCCCCCCn1c2c(c(=N)c3c1CCC3)CCC2 | 100 | n | n | n | n
COc1ccc(-c2csc(C(C)(O)c3ccc(F)c(F)c3)n2)cc1OC (stereo unspecified) | x | x | n | x | n
S=C(Nc1ccccc1)Nc1ccc(Cl)cc1Cl | n | n | n | n | n
CCCCCCN1C[C@H](n2cc(COC(=O)c3ccccc3)nn2)[C@@H](O)C[C@@H]1c1ccc(C)cc1 | x | x | n | n | n
O=C(Cc1ccc(Cl)cc1)NN1C(=O)c2ccccc2C1=O | n | n | n | n | n
C[C@@H]1CCCCO[C@@H](CN(C)S(=O)(=O)c2cccs2)[C@@H](C)CN([C@H](C)CO)C(=O)c2cc(NS(=O)(=O)c3ccccc3)ccc2O1 | x | x | 22 | n | n
Cn1nc(N2CCN(S(=O)(=O)c3ccccc3)CC2)c(=O)n(C)c1=O | x | -29 | n | n | n
Cn1c(N2CCN(c3ccccn3)CC2)nc2c1c(=O)n(Cc1ccccc1Cl)c(=O)n2C | n | n | n | n | n
CC(=O)c1cccc(NC(=O)C(C)OC(=O)c2cccc(S(=O)(=O)N3CCN(C)CC3)c2)c1 (stereo unspecified) | x | n | n | n | n
SMILES | TMEM16A inh | ANO1 activ | hiPSC survival | DAGLB inh | ABCB6 inh 2
CC(C)OC(=O)N(C)C[C@H]1OCc2cn(nn2)CCCC(=O)N([C@H](C)CO)C[C@@H]1C | x | x | n | n | n
Cc1ccc(NC(=O)COC(=O)CCc2c(C)nc3ncnn3c2C)cc1C | x | n | n | n | n
CN(C)S(=O)(=O)c1cccc(NC(=O)c2ccc(COc3ccccc3)cc2)c1 | 25 | n | n | n | n
C#CCOCCOCCOCCNc1nc(N2CCN(C(=O)CCCCCCCCCCNC(=O)[C@H](CCCCN)n3cc(CCO)nn3)CC2)nc(N2CCN(C(=O)CCCCCCCCCCNC(=O)[C@H](CCCCN)n3cc(C[C@@H](C)CC)nn3)CC2)n1 | 100 | x | x | x | x
N#Cc1ccc(C(=O)OCCCc2cc3ccccc3c(=O)o2)cc1 | x | n | n | n | n
CC1(C)C[C@H]2C3=CCC4[C@@]5(C)CC[C@H](O[C@@H]6O[C@H](C(=O)O)[C@@H](O)[C@H](O)[C@H]6O)[C@@](C)(CO)C5CC[C@@]4(C)[C@]3(C)C[C@H](O)[C@@]2(CO)[C@@H](O)[C@@H]1O (stereo partly specified) | x | n | n | n | n
O=[N+]([O-])c1ccc(O)c(/C=N/n2c(CO)nc3ccccc32)c1 | n | n | n | n | n
CCN(Cc1ccccc1)C(=O)COc1cc(=O)n(CC)c2ccccc12 | n | n | n | n | n
CCCCn1c(NC(=O)c2ccco2)c(S(=O)(=O)c2ccc(C)cc2)c2nc3ccccc3nc21 | x | n | n | n | n
O=C(Nc1cccnc1)c1ccc(N2CCOCC2)c([N+](=O)[O-])c1 | n | n | n | n | n
CCOc1cc(CNCCc2ccc(S(N)(=O)=O)cc2)cc(Cl)c1OCc1ccccc1 | 25 | n | n | n | n
Cc1cc(OCc2cc(C(=O)N3CCC(Oc4cccnc4)CC3)no2)cc(C)c1Cl | 100 | n | n | n | n
Oc1ccccc1-c1cncn1Cc1ccccc1 | n | n | n | n | n
Nc1c(S(=O)(=O)c2ccccc2)c2nc3ccccc3nc2n1CCN1CCOCC1 | n | n | n | n | n
CC(=O)c1ccc(N2CCN(C(=O)Nc3ccc(C)cc3)CC2)cc1 | n | n | n | n | n
COc1ccc(-c2nn(-c3ccccc3)cc2/C=N/NC(=O)c2ccc(Br)o2)cc1 | 100 | n | n | n | n
Cc1ccc(S(=O)(=O)N(CC(=O)N2CCC(C)CC2)c2cccc(C)c2)cc1 | 25 | n | n | n | n
O=C(C1CCCN1S(=O)(=O)c1cccc2nsnc12)N1CCCCC1 (stereo unspecified) | 25 | n | n | n | n
CCN(CC)S(=O)(=O)c1cccc(-c2nnc(SCCCC(=O)c3ccc(F)cc3)o2)c1 | n | -4.6 | n | n | n
CCN(CC)C(=O)CN(c1cc2c(cc1OC)oc1ccccc12)S(=O)(=O)c1ccccc1 | 100 | n | n | n | n
